Compound activity: PubChem BioAssay, National Center for Advancing Translational Sciences (NCATS)
DT40 TDP1 no CPT: qHTS for Inhibitors of human tyrosyl-DNA phosphodiesterase 1 (TDP1): qHTS in cells in absence of CPT; Potency, µM (series often up to 46.2 µM), for the others: at the top dose activity change, negative = growth inhibition, actives largely listed as inhibitors; DT40 Tdp1-/- hTDP1 cells, no CPT, ATP luminescence, 48 h; 420,000 tested, 15% active; also: potency is read from the fitted curve at half-maximal effect; % is scaled to controls: 0 for no effect and ±100 for the full control effect; nearly all actives have a fitted effect of over 55% in size
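Readout: luminescence from CellTiter-Glo after 30 min in the dark at RT. Cells: DT40 Tdp1-/- with stable hTDP1, 400/well. Exposure: compounds alone, ≥48 hr, 37 °C.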
IL1B secr inh: blocks inflammasome-driven IL-1 beta release. activity change, % at 57.5 µM. 360,000 tested, 4.7% active. THP-1 LPS/ATP IL-1B secretion, AlphaLISA, 16 h; active compounds read low. AID 743279; in the data active = activity change below about -50%; inconclusive = mostly about -30% to -49%; also: % is scaled to controls: 0 for no effect and ±100 for the full control effect
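THP-1 cells pretreated 1 hr with compounds (up to 57.5 uM final), then stimulated with LPS (250 ng/mL final) plus ATP (1.25 mM final); secreted IL-1B measured by AlphaLISA after 16 hr, decreased signal indicating inhibition.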
TDP1 cell CPT: DT40-hTDP1 cell growth loss with CPT; chicken DT40 Tdp1-/-;hTDP1 cells + 20 nM CPT, ATP luminescence, 48 h; Potency, µM (titrated, usually from 46.2 µM), for inactives: at the highest dose activity change, negative = growth inhibition, hits mostly inhibitors; 420,000 tested, 12% active; also: potency is read from the fitted curve at half-maximal effect; % is scaled to controls: 0 for no effect and ±100 for the full control effect; nearly all actives have a fitted effect of over 55% in size
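Chicken DT40 Tdp1-/- cells stably complemented with human TDP1 were seeded at 400 cells/well in medium containing 20 nM camptothecin, exposed to pin-transferred compounds, and grown at 37 °C for at least 48 hr. Viability was read as ATP luminescence.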
S-ASM inh: blocks human secretory acid sphingomyelinase; placental ASM, HMU-PC fluorogenic substrate, 60 min; 340,000 tested, 0.006% active; AID 504937; Potency, µM (highest dose often 57.5 µM), without a hit: at the top dose activity change, negative = inhibition, actives largely listed as inhibitors; P17405; also: potency is read from the fitted curve at half-maximal effect
Target sequence (P17405 47-631 limits assumed): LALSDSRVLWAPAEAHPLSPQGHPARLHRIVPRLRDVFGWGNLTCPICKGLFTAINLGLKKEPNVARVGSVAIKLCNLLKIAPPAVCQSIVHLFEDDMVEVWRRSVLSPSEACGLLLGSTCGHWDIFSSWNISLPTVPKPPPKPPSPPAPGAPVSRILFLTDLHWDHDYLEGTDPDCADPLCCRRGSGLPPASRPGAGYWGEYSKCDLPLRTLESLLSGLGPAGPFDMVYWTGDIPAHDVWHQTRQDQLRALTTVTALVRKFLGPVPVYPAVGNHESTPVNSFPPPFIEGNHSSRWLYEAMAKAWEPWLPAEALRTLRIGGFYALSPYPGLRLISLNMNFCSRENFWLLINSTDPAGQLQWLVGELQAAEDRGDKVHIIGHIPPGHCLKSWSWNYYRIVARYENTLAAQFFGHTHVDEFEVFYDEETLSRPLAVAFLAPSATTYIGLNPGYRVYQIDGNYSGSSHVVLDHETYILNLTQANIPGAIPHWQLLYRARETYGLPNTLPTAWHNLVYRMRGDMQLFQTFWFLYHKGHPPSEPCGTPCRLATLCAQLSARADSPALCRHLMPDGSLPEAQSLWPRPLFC
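HMU-PC0 cleavage (9 uM final) by human placental ASM, 60 min at 37 °C following 10 min compound exposure at RT; stopped at pH 10, fluorescence Ex 386/Em 447 nm.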
TGFb inhibitor: inhibitors of TGF-b signaling; HepG2 CAGA-GFP TGF-b/SMAD3 reporter, GFP fluorescence, 18 h; TGF-beta stimulated, 500 pg/mL final; Potency, µM (highest dose often 46.1 µM), for the others: top-dose activity, negative = inhibition, actives largely listed as inhibitors; 410,000 tested, 1.2% active; also: potency is read from the fitted curve at half-maximal effect; % is scaled to controls: 0 for no effect and ±100 for the full control effect; nearly all actives have a fitted effect of over 65% in size
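HEPG2 CAGA-GFP cells (1000/well, DMEM with 1% FBS) were pre-incubated 2 h at 37 degrees C, given compound by pin tool, then stimulated with TGF-beta at 500 pg/mL final for 18 h before per-cell GFP fluorescence imaging.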
HepG2 viability: kills HepG2 cells in TGF-b inhibitor counter-screen. AID 588856. HepG2 CAGA-GFP viability, ATP luminescence, 18 h. 410,000 tested, 0.76% active. Potency, µM (highest dose often 46.1 µM), inactives show at the highest dose activity change, negative = cytotoxicity, hits mostly cytotoxic; also: potency is read from the fitted curve at half-maximal effect
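CellTiter-Glo luminescence gave cytotoxicity after 18 hours at 37 degrees C. The cells were HepG2 CAGA-GFP in 1% FBS DMEM, stimulated with 500 pg/mL TGF-beta after compound addition. %Activity was normalised to no-cell wells (complete cell-killing) and DMSO (no toxicity), and curves were fitted and classified.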
* hit, by the source's call; ? = inconclusive; · = not tested or not shown; [ ] = another dose, or the depositor's remark. Only some compounds are listed: those with a hit (about 19% of all), similar ones and a draw of the others. Unless noted, calls follow the shape of the dose curve; as a rule, active = well fitted curve in the direction sought with a large enough effect; inconclusive = small, poorly fitted or top-dose-only effect, or another doubt; inactive = no such curve, though single readings can be large; an effect the other way counts as inactive or inconclusive.

SMILES | DT40 TDP1 no CPT | IL1B secr inh | TDP1 cell CPT | S-ASM inh | TGFb inhibitor | HepG2 viability
Cc1cc(-c2ccccc2)cc(-c2ccccc2)[n+]1C | 8.2µM* | 3 | 10µM* | 0% | -25% | 0%
CCOC(=O)c1c(C)n(-c2ccc(OC)cc2)c2ccc(O)c(CN(C)C)c12 | 16µM* | -30 | 26µM* | -1% | ? | -42%
CN1CCCN(C(=O)c2cc(-c3cccc4ccccc34)nc3ccccc23)CC1 | 21µM* | -63* | 16µM* | 8% | -25% | -19%
CO[C@H]1C[C@@H]2CC[C@@H](C)[C@@](O)(O2)C(=O)C(=O)N2CCCC[C@H]2C(=O)O[C@H]([C@H](C)C[C@@H]2CC[C@@H](OCCO)[C@H](OC)C2)CC(=O)[C@H](C)/C=C(\C)[C@@H](O)[C@@H](OC)C(=O)[C@H](C)C[C@H](C)/C=C/C=C/C=C/1C | 0.027µM* | · | 0.042µM* | · | · | ·
CCN1C(=O)N[C@@H](c2ccco2)C(C(C)=O)=C1C | 1% | 18 | -1% | 0% | 23% | 4%
CN(C)c1nn2c(-c3ccccc3)nnc2o1 | -26% | 3 | 0% | · | -5% | -23%
COCCc1ccc(OC2(C)CCN(Cc3ccc(OC)c4ccccc34)C2)cc1 (stereo unspecified) | 16µM* | 11 | ? | · | 6% | -7%
O=C(Nc1ccc(F)c(Cl)c1)C1CCCN(c2ncnc3onc(-c4ccc(F)cc4)c23)C1 (stereo unspecified) | 15µM* | · | -80% | · | ? | -14%
CC[n+]1ccc(C(=O)NCc2ccccc2)cc1 | -3% | -12 | 6% | -4% | -5% | 4%
CCC(Oc1ccccc1F)C(=O)NCCCn1ccnc1 (stereo unspecified) | -24% | 4 | -12% | 3% | 14% | -14%
C[C@@H]1CCCCO[C@@H](CN(C)Cc2ccc3c(c2)OCO3)[C@@H](C)CN([C@H](C)CO)C(=O)c2cc(N(C)C)ccc2O1 | -8% | -25 | -3% | · | -19% | -35%
Cc1ccc(S(=O)(=O)c2nnn3c2nc(NCc2ccc4c(c2)OCO4)c2sccc23)cc1C | 23µM* | · | ? | · | 7% | -10%
COc1ccc2c(c1)c1c(c(=O)n(-c3cccc(Cl)c3)c(=O)n1CC(=O)N1CCCC1)n2C | ? | · | 23µM* | · | ? | -5%
Cc1nnc(SCC(=O)Nc2nsc(-c3ccc(C(C)(C)C)cc3)n2)s1 | -19% | 1 | -11% | -6% | 17% | -3%
CNc1ncnc2ccc(-c3ccc4c(c3)OCO4)cc12 | 18µM* | · | 23µM* | · | · | ·
CC1CN(S(=O)(=O)c2cccc(C(=O)Nc3ccc4c(c3)CCC4)c2)CC(C)O1 (stereo unspecified) | 1.2µM* | ? | 1.2µM* | -1% | -23% | 11%
OC(CN1CCN(c2cccc(Cl)c2)CC1)c1ccccc1 (stereo unspecified) | -8% | 32 | -22% | 0% | -25% | -26%
COc1ccc(N2CCCC2=N)c(OC)c1 | -18% | -7 | -1% | 5% | 9% | 8%
CC(=O)N1CCN(c2ccccc2NC(=O)c2ccc(-c3cccc([N+](=O)[O-])c3)o2)CC1 | 16µM* | -11 | 23µM* | -10% | -2% | -3%
CC1(C)C(=O)NC(=O)N1Cc1ccccc1 | -10% | 4 | -1% | 2% | -5% | 4%
COC(=O)c1scc(C#N)c1N/N=C(\C#N)S(=O)(=O)c1ccc(Cl)cc1 | 4.6µM* | 12 | 4.1µM* | -3% | -24% | -58%
O=C1CN(c2ccccc2)C(=S)N1C(=O)c1ccc(Br)cc1 | -20% | -3 | ? | 8% | -3% | 27%
CCCCNC(=O)c1nc(-c2ccncc2)oc1-c1ccc(OC(F)(F)F)cc1 | 10% | 45 | 28% | · | · | ·
CCOC(=O)N1CCN(c2nc3ccccn3c(=O)c2C=O)CC1 | ? | -25 | 15µM* | 0% | 1% | 3%
